Lassa entry inh: Lassa virus entry inhibition; Lassa virus pseudotype entry inhibition, cell reporter; Potency, µM (top dose mostly 37.9 µM), for the others: at the top dose activity change, negative = inhibition, actives largely listed as inhibitors; actives 1.2% (n = 300,000); AID 540256; calls by dose curve; tested in HEK293 cells; note: potency is the fitted concentration of half-maximal effect; % is set by controls: 0 for no effect and ±100 for the full control effect; nearly all actives have a fitted effect of over 50% in size
Cycloheximide cs: counter-screen hit for Shiga toxin inhibitors, cycloheximide; cell reporter, cycloheximide protein synthesis inhibition counterscreen; AID 2314; actives 12% (n = 300,000); max response, %; in the data active = max response mostly above about 13%, no sharp cut-off; inactive = mostly below about 14%; note: read at 38.3 µM for the half of the compounds with a filed dose; 0% is about no effect
Pf growth 48h: P. falciparum growth inhibition at 48 hours (one generation) | P. falciparum luciferase growth in erythrocytes, 48 h | Potency, µM (top dose mostly 28.7 µM), inactives show top-dose activity change, negative = inhibition, most hits filed as inhibitors | actives 5.9% (n = 310,000) | AID 504832; note: potency is the fitted concentration of half-maximal effect; % is set by controls: 0 for no effect and ±100 for the full control effect
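Luminescence readout; reporter = integrated firefly luciferase in P. falciparum. RBC culture at 2% hematocrit, 0.1% parasitemia final, 37 C/5% CO2; decreased signal taken as growth inhibition.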
Pf growth 96h: P. falciparum growth inhibition at 96 hour, primary screen for plastid delayed-death inhibitors; Potency, µM (doses to about 28.7 µM), for inactives: top-dose activity change, negative = inhibition, usual class: inhibitors; actives 6.9% (n = 320,000); AID 504834; P. falciparum luciferase reporter growth, 96 h; note: potency is the fitted concentration of half-maximal effect; % is set by controls: 0 for no effect and ±100 for the full control effect
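Compounds incubated with erythrocytes infected by luciferase-expressing P. falciparum (2% hematocrit, 0.05% parasitemia final) for 96 hours, 37 C in 5% CO2. Growth inhibition scored as decreased luciferase luminescence.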
MARV entry inh: Marburg virus entry inhibition; Marburg virus pseudotyped entry inhibition, cell reporter; Potency, µM (highest dose often 37.8 µM), for inactives: at the highest dose activity change, negative = inhibition, most hits filed as inhibitors; actives 1.8% (n = 300,000); calls by dose curve; tested in HEK293 cells; note: potency is the fitted concentration of half-maximal effect; % is set by controls: 0 for no effect and ±100 for the full control effect
Shiga inhibitor: inhibitors of Shiga toxin in Vero cells; actives 9.2% (n = 290,000); Vero cells, Shiga toxin protein synthesis inhibition reporter; inhibition, % at 38.7 µM; AID 2315; in the data active = inhibition mostly above about 28%, no sharp cut-off; inactive = mostly below about 43%; note: 0% is about no effect
Active calls of the source: *; ? = inconclusive; / = not tested or not shown; ! = a repeat was not active; [ ] = dose if it differs, or a comment. Rows were chosen to be rich in hits. Some 19% of all compounds tested hit in one or more screens of this group. Unless noted, calls come from the whole dose curve; as a rule, active = well fitted inhibition curve with a large enough effect; inconclusive = small, poorly fitted or top-dose-only effect, or another doubt; inactive = no such curve, though single readings can be large or run the other way.

SMILES	Lassa entry inh	Cycloheximide cs	Pf growth 48h	Pf growth 96h	MARV entry inh	Shiga inhibitor
O=C(/C=C/c1cccc(Cl)c1)Nn1c(-c2cccs2)nc2ccccc2c1=O	10%	0	-1%	2.1µM*	0%	-2
COc1ccc(C2CC(c3ccccc3OC(C)=O)=NN2C(=O)/C=C/c2ccccc2)cc1OC (stereo unspecified)	?	3	2.6µM*	?	?	-5
O=C(CCS(=O)(=O)c1ccccc1)Nc1ccc(-c2nc3ccccc3s2)c(O)c1	?	44*	19%	42%	8%	48*
Cc1ccc(N=C2SC(C(=O)O)CC(=O)N2C)cc1C (stereo unspecified)	1%	-3	39%	12µM*	14%[46.1 µM]	-9
N#CC1=C(N)Oc2c(oc(CO)cc2=O)C1c1ccsc1 (stereo unspecified)	-8%	10	/	?	?	-15
CC(=O)c1ccc(C(=O)N2CCCC(CNC(=O)c3ccccc3Cl)C2)cc1 (stereo unspecified)	-7%	15*	6%	-9%	-15%	19
CCOC(=O)c1sc(N/N=C/c2cc(Br)c(O)c(OC)c2)nc1C	/	18	13µM*	53%	/	22
CCCCN(C(=O)c1cc(-c2ccco2)nc2ccccc12)c1c(N)n(CCCC)c(=O)[nH]c1=O	?	/	?	?	-19%[46.1 µM]	/
Cn1nnnc1SCC(=O)Nc1ccc(Oc2ccccc2)cc1	18%	8.9*	?	0%	-10%	22
O=C(Nc1nnc(C2CC2)s1)C1Cc2ccccc2CN1C(=O)c1ccco1 (stereo unspecified)	1%	23*	-24%	?	-10%	39*
O=C1CC(N2CCOCC2)C(=O)N1Cc1ccc(N2CCCC2=O)cc1 (stereo unspecified)	12%	-1	/	173%	16%	-18
Cc1ccc(C)c(S(=O)(=O)NCc2cccnc2)c1	21%[14.3 µM]	-1	?	/	16%	6
Cc1c(C(=O)OC(C)C)sc(NC(=O)C2CCCO2)c1C(=O)OC(C)C (stereo unspecified)	?	-1	/	9.3µM*	-11%	-9
CC(=O)CSc1nc2ccccc2s1	-5%	25*	84%	57%	0%	61
Cc1c(C(=O)O)oc2ccc(S(=O)(=O)N3CC(C)CC(C)C3)cc12 (stereo unspecified)	12%	1	3%	36%	?	-4
COC(=O)N/N=C\c1cc(Br)ccc1OCc1ccccc1	?	20	17%	51%	-7%	-3
Cc1ccc(OCC(=O)NNC(=O)c2ccco2)c(C)c1	?	14*	6%	4%	?	14
COc1ccc(C(=O)N2CCN(c3nc(C4CC4)nc4sc(C)c(C)c34)CC2)cc1	?	-2	12µM*	-16%	?	-12
CCCCc1ccc(-c2nc(-c3ccncc3)no2)cc1	1%	39*	218%	23%	26%[46.1 µM]	73*
CC(C)(C)NS(=O)(=O)c1ccc(NC(=O)C2CC(=O)N(CCc3ccc(F)cc3)C2)cc1 (stereo unspecified)	?	-2	?	-26%	2%[46.1 µM]	19
NC(=O)C(CC(=O)O)NC(=O)[C@@H]1CCOc2c(I)cc([N+](=O)[O-])cc2C(=O)N[C@@H](CO)C(=O)N[C@@H](Cc2ccc(O)cc2)C(=O)N1 (stereo partly specified)	6%	-5	4%	9%	-6%	-10
NS(=O)(=O)c1ccc(NC(=S)NC(=O)c2ccco2)cc1	4%	7	?	33%	25%	9
COc1ccc(-c2csc(NC(=O)c3cccs3)c2C(=O)O)cc1OC	8%	28	?	-4%	-17%	28*
CCN(CC)C(=O)c1sc(NC(=O)c2ccc3c(c2)OCO3)c(C(N)=O)c1C	?	42*	79%	-2%	3%	25
CC1=NN(C(N)=S)C(=O)C1N=Nc1ccc(Br)cc1 (stereo unspecified)	?	39*	9.3µM*	?	?	53
SMILES	Lassa entry inh	Cycloheximide cs	Pf growth 48h	Pf growth 96h	MARV entry inh	Shiga inhibitor
Cc1cccc(C)c1NC(=O)C1CC(=O)N(C(C)C)C1 (stereo unspecified)	15%	2	-11%	/	?	25
O=C(Nc1nccs1)c1cc(-c2ccccc2)nc2ccccc12	-14%	-4	2.6µM*	3.3µM*	-16%	-4
CCc1ccc(N2C(=O)c3sc4nnc(C)c(=O)n4c3C2=O)cc1	-9%	-2	?	?	5%	-12
COc1cccc(CC2(CO)CCCN(S(=O)(=O)N(C)C)C2)c1 (stereo unspecified)	/	5	-7%	6.6µM*	-2%[46.1 µM]	15
CC(C)CC(=O)Nc1ccc(N2CCN(S(C)(=O)=O)CC2)cc1	6%	-3	3%	-3%	?	26
c1ccc2c(-c3nc4ncccc4o3)cccc2c1	8%	20*	42%	39%	1%	34
Cc1cccc(Oc2ccccc2NC(=O)CSCC(=O)Nc2cc(C)on2)c1	?	/	?	?	3.5µM*	/
CCCOc1ccccc1NS(=O)(=O)c1ccc2[nH]c(=O)[nH]c2c1	?	-2	6%	9%	-7%[46.1 µM]	-15
C/C(CC(=O)Nc1cc(C)ccn1)=N\NC(=O)c1cccc(C)c1	/	12	84%	?	/	42
CC(C)OCCCNC(=O)CN1C(=O)COc2ccc(S(=O)(=O)N3CCCCCC3)cc21	19%[46.1 µM]	1	?	87%	/	8
CCN1C(=O)CC(NNC(=O)c2ccc(Cl)cc2)C1=O (stereo unspecified)	-1%	-2	29%	-23%	14%	-10
CN(CCc1ccccn1)C(=O)CCc1nnc(CCCc2ccccc2)o1	?	45*	-17%	?	?	73*
CCN(CC)S(=O)(=O)c1ccc(N2CCOCC2)c(NS(=O)(=O)c2ccc(C)c(C)c2)c1	?	-1	7.4µM*	4.1µM*	10%	-4
Cc1ccccc1NC(=O)CSCc1nc(N)nc(Nc2ccccc2C)n1	2%	16*	4%	-13%	-18%[46.1 µM]	4
CC(C)(C)c1cnnn1-c1ccc(/C=N/Nc2ccc([N+](=O)[O-])cc2)cc1	?	-1	12µM*	-61%	3%	-13
CN(C(=O)CSC1=NC2C(N=N1)c1cc(Br)ccc1N2C)C1CCCCC1 (stereo unspecified)	26%[46.1 µM]	-1	12%	?	9%[46.1 µM]	-34
Cc1cc(C)c(NC(=S)NCCCSC2CCCCC2)c(C)c1	?	1	?	9%	?	-8
O=C(CCC1N=C2c3ccccc3N=C(SCc3cccc(F)c3)N2C1=O)NC1CCCCC1 (stereo unspecified)	-7%[46.1 µM]	/	/	/	/	/
COC(=O)c1sccc1NC(=O)Nc1cccc(OC)c1	20%[46.1 µM]	45*	17%	-2%	2%[46.1 µM]	40*
CC(C)c1ccc(NC2CCCN(C(=O)CN3CCOC3=O)C2)cc1 (stereo unspecified)	-7%	1	2%	?	12%	-37
O=C(Cn1cnc2ccccc2c1=O)c1cccs1	8%	-3	/	-21%	16%	-8
CCOc1ccc(-n2c(N)c(C(=O)N3CCN(C)CC3)sc2=S)cc1	/	-4	9%	?	/	-6
Cc1cc(C)c(S(=O)(=O)N2CCN(c3ccc([N+](=O)[O-])c(NCc4ccco4)c3)CC2)c(C)c1	3%	-2	?	3.7µM*	4%	-10
CCOC(=O)C(CC)n1cnc2c(nnn2-c2cccc(OC)c2)c1=O (stereo unspecified)	-27%	17*	10%	2%	?	18
Cc1cccc(NC(=S)N/N=C/c2cccc(O)c2)c1C	/	19*	1%	4%	/	23

Screening results (PubChem)
